From PubChem BioAssay (NCATS)
Inconclusive results are not listed. Active and inactive are the calls of the source. Unless noted, calls follow the shape of the dose curve; as a rule, active = well fitted curve in the direction sought with a large enough effect; inconclusive = small, poorly fitted or top-dose-only effect, or another doubt; inactive = no such curve, though single readings can be large; an effect the other way counts as inactive or inconclusive.

Assays:
[1] = qHTS to identify inhibitors of the type 1 interferon - major histocompatibility complex class I in skeletal muscle: primary screen against the NCATS Mechanism Interrogation Plate v5.0 (MIPE) Libary (AID 1347411); also: nearly all actives have a fitted effect of over 65% in size
Outline: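 Luminescence from HiBiT-tagged endogenous HLA-B*08:01 served as the MHC class I read-out. CRISPR-engineered C25cl48 human myoblasts received 4.0 ng/ml IFN-beta plus compound for 24 hrs, with an 11-point, 1:3 series topping at 46 uM final.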

[2] = Primary qHTS for Huh7 cytotoxicity: counterscreen for inhibitors of MERS-S pseudotyped particle cell entry (AID 1479147; calls by dose curve)
[3] = Primary qHTS for inhibitors of MERS-S pseudo-typed particle cell entry (AID 1479149; calls by dose curve; also: nearly all actives have a fitted effect of over 60% in size)
[4] = Primary qHTS for Vero E6 cytotoxicity: counterscreen for inhibitors of SARS-S pseudo-typed particle cell entry (AID 1479150; calls by dose curve)
[5] = target: Calcium and integrin-binding protein 1 (Homo sapiens) (UniProt Q99828); test: Primary qHTS for Identification of Calcium Integrin Binding Protein 1 (CIB1) Competitor (AID 1508620);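 also: GST tagged CIB1 binding a fluorescein labelled alphaIIb integrin peptide tracer; top concentration of the series differs between compounds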
Chain of Calcium and integrin-binding protein 1 (Homo sapiens) (Q99828 whole entry, looked up): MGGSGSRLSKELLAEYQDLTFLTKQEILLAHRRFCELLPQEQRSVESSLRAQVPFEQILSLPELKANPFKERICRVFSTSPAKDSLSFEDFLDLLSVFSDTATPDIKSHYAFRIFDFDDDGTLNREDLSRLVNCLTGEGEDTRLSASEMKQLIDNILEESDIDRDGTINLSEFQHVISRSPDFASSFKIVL
Outline: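 CIB1-GST (1 uM final) and compound incubated 15 min at room temperature before adding FITC-alphaIIb peptide tracer (100 nM final). Competition for binding read by fluorescence polarization (ex 480, em 540) after another 15 min at room temperature.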

[6] = target: Protein phosphatase 1D (Homo sapiens) (UniProt O15297); test: RapidFire Mass Spectrometry qHTS Assay for Modulators of WT P53-Induced Phosphatase 1 (WIP1) (AID 1347424);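 also: amount of dephosphorylated VEPPL-S-QETFS peptide product formed by WIP1; series mostly up to about 63 µM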
Chain of Protein phosphatase 1D (Homo sapiens) (O15297 whole entry, looked up): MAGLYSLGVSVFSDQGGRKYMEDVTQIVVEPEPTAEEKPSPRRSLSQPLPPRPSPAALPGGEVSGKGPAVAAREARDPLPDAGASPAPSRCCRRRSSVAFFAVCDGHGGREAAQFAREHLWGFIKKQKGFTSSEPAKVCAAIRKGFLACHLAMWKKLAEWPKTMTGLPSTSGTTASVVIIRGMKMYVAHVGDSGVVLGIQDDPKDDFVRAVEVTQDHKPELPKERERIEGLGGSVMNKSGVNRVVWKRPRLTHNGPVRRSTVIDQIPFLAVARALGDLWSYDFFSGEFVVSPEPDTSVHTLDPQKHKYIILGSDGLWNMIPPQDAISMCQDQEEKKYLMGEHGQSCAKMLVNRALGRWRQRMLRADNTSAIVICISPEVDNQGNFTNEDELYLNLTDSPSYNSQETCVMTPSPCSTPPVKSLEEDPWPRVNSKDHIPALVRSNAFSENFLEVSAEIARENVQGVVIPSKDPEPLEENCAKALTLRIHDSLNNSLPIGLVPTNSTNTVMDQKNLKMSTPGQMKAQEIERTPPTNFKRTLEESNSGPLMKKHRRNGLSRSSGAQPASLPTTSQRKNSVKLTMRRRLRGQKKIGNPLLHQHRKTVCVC
Outline: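 10 nM WIP1 + cpd, 1 h RT; + 2 uM VEPPL-pS-QETFS, 5 min RT; stop 0.5% formic acid; labelled product standard 1 uM; RapidFire MS. Buffer 50 mM Tris pH 7.5, 30 mM MgCl2, 1 mM TCEP.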

[7] = target: Protein phosphatase 1D (Homo sapiens) (UniProt O15297); test: Rhodamine-PBP qHTS Assay for Modulators of WT P53-Induced Phosphatase 1 (WIP1) (AID 1347425)
Outline: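 The read-out is the change in Rhodamine-PBP fluorescence (f1 - f0, ex 525/em 598 nm) as Pi is released, read each minute for 11 min. Final reaction: 5 nM WIP1, 10 uM phosphopeptide VEPPL-pS-QETFS, 10 uM Rh-PBP, 50 mM Tris-HCl pH 7.5, 30 mM MgCl2. Compound was preincubated with enzyme for 1 hour at room temperature.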

[8] = Primary qHTS for inhibitors of SARS-S pseudo-typed particle cell entry (AID 1479145; calls by dose curve; also: nearly all actives have a fitted effect of over 45% in size)
[9] = Primary qHTS for inhibitors of La Crosse Virus (LACV) - induced cell death in SH-SY5Y cells (AID 1508616);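 also: top concentration of the series differs between compounds; higher means more rescue of cells from virus-induced death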
Outline: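 Protection against LACV-induced cell death is scored in SH-SY5Y cells exposed to compounds and virus (0.01 MOI) for 6 days. Data normalized to virus-infected DMSO wells and virus-free DMSO wells.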

[10] = A High-Content qHTS Against Drug Library for the Identification of Small Molecules that Inhibit DYT1 Early Onset Primary Dystonia-Associated Cell Pathology (AID 1645839; calls by dose curve; also: series mostly up to about 46 µM)
Outline: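 In this high-content image screen, delE TorsinA mislocalization in inducible Flp-In 293 cells is scored as %pathology, with cell count serving as the counterscreen. Compound exposure lasts 48 h under tetracycline induction in reduced-serum medium.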

[11] = Primary qHTS for small molecule stabilizers of the endoplasmic reticulum resident proteome: Secreted ER Calcium Modulated Protein (SERCaMP) assay (AID 1508630)
Outline: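 GLuc-SERCaMP-expressing SH-SY5Y cells, pretreated 16 h with compound, are challenged with thapsigargin to empty ER calcium stores; after 4 h, coelenterazine is added directly to the medium and luminescence is imaged.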

[12] = qHTS for inhibitors of adenylyl cyclases using a fission yeast platform: a pilot screen against the NCATS LOPAC library (AID 1347410)
Outline: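 GFP from fbp1-GFP reporter, read by Acumen laser cytometry, indicates AC inhibition in fission yeast expressing AC9, GNAS and PDE4D2. Cells grown 18 h in the dark at 30C with compounds, final up to 57 uM.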

[13] = Validation qHTS assay for inhibitors of Activation Induced Cytidine Deaminase (AID): UDG Counterscreen signal (AID 1347427)
Outline: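 Counterscreen read of UDG activity (2 U/mL, 4/3x) in the FRET deamination format with AID (1 uM, 4/3x), DJC20/DJC23 substrates (250 nM, 4x), 4 h at room temperature. NaOH stop, fluorescence at 560 ex/665 em.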

[14] = target: Calcium and integrin-binding protein 1 (Homo sapiens) (UniProt Q99828); test: Validation qHTS for Identification of Calcium Integrin Binding protein 1 (CIB1) Competitor (AID 1508618)
Outline: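 CIB1-GST (1 uM final) incubated 15 min at room temperature with compounds (up to 114 uM), then FITC-labelled alphaIIb peptide (100 nM) added. FP read (Ex 480/Em 540) after 15 min, pH 7.4 buffer containing 5 mM CaCl2.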

Measured: Potency

C[C@]12CC[C@@H]3c4ccc(OC(=O)N(CCCl)CCCl)cc4CC[C@H]3[C@@H]1CC[C@@H]2OP(=O)(O)O
inactive: [1] | [2] | [3] | [4] | [5]

Nc1ccc([As](=O)(O)O)cc1
inactive: [6] | [7] | [8] | [2] | [3] | [4] | [9] | [5]

C[C@]12CC[C@H]3[C@@H](CC[C@@]45O[C@H]4C(O)=C(C#N)C[C@]35C)[C@H]1CC[C@H]2O
inactive: [6] | [7] | [2] | [4] | [9] | [5] | [10]

COc1cccc(C(=O)CCN[C@@H](C)[C@H](O)c2ccccc2)c1
inactive: [6] | [7] | [2] | [3] | [4] | [9] | [5] | [11]

CN1C(=O)CCS(=O)(=O)C1c1ccc(Cl)cc1 (stereo not given)
not listed: [3] | [6] | [7] | [11]
inactive: all other assays above

CC(C)N(CCC(C(N)=O)(c1ccccc1)c1ccccn1)C(C)C (stereo not given)
not listed: [1] | [7] | [8]
inactive: all other assays above

C=C(C)[C@H]1CN[C@H](C(=O)O)[C@H]1CC(=O)O
not listed: [1] | [10]
inactive: all other assays above

O=C(O)CCCc1ccc(N(CCCl)CCCl)cc1
not listed: [7] | [8] | [11] | [12] | [14]
inactive: all other assays above
